In PubChem BioAssay (NCATS) one finds activation and Potency data, which are given here for 29 compounds.

Structures are written as SMILES. Values joined by “and” are separate entries in the source; they are usually repeats but may differ in a detail not shown here. Identical values can stand only once. Inconclusive results are not listed. Unmarked numbers belong to inactive results. Active and inactive are the calls of the source. The call rests on the fitted dose curve; in most records, active means well fitted activation curve with a large enough effect; inconclusive means small, poorly fitted or top-dose-only effect; inactive means no such curve, though single readings can be large or run the other way.
Potency means the concentration at half of the fitted maximal effect.

In the assay the target is Cellular tumor antigen p53 (Homo sapiens) (UniProt P04637). The assay can be described thus: Primary qHTS for small molecule compounds that upregulate eGFP-tagged delta133p53alpha (in N-terminal) cells. (AID 2060322). Further: nearly all actives have a fitted effect of over 75% in size.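 On activation: cells pre-induced with doxycycline then dosed without doxycycline; series mostly up to about 56 µM; 0% = DMSO vehicle and 100% = reference activator.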 Conditions: NCI-H358 eGFP-delta133p53alpha fluorescence, 24 h; activation: active compounds read high. Summed up: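 NCI-H358 cells pre-induced 24 h with 10 ng/ml doxycycline for eGFP-delta133p53alpha, plated dox-free and exposed 24 h at 37C to titrated compounds. Fixed, Hoechst-stained; gated GFP peak intensity by laser scanning cytometry, normalized to DMSO (0%) and 57.5 uM 5-azacytidine (100%).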
Cellular tumor antigen p53 (Homo sapiens), sequence (P04637 whole entry, looked up): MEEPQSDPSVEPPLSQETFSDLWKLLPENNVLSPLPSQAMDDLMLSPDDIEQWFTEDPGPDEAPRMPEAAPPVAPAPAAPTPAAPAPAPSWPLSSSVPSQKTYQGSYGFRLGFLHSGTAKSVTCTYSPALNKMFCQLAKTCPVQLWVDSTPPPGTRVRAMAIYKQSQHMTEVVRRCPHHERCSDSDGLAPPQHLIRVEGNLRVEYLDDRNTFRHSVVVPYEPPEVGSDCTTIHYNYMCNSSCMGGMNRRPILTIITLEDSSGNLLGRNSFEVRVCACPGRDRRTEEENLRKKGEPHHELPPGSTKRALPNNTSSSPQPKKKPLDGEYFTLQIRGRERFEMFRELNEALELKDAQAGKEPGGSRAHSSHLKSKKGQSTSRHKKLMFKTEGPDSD
With `CC1=CC2/C=C(\C)CCC(O)C(O)/C=C/C(=O)OC23C(=O)NC(CC(C)C)C3C1C` (centres undefined), the activation was 0.763%.
The same measure, in the same setting: the result for `CCC(C)(C#N)O[C@@H]1O[C@H](CO)[C@@H](O)[C@H](O)[C@H]1O` (some centres undefined) reads 16.8%.
Turning to `C=C1C(=O)CC2OC2(C)CC2OC(=O)C(=C)C2C(O)C1OC(=O)/C(C)=C\C` (centres undefined), the Potency is 18.6 µM (active).
Regarding `COCC(C(=O)OC1CC2CCC(C1)N2C)c1ccccc1` (centres undefined), the activation is 4.33%.
For the compound `C=CC/C=C\C/C=C\CCCCCCCc1cc(O)cc(O)c1`, the activation is -9.92%.
The same measure, in the same setting: the result for `COC[C@]12CN(C)C3C4[C@H](OC)[C@H]1C3(C(OC)C[C@H]2O)[C@H]1C[C@@]2(O)[C@H](OC(=O)c3ccccc3)[C@@H]1[C@]4(O)[C@@H](O)[C@@H]2OC` (some centres undefined) reads -0.333%.
As for `CC[C@H]1C[C@@H]2CC[C@@H](O2)[C@@H](C)C(=O)O[C@H](CC)C[C@H]2CC[C@H](O2)[C@H](C)C(=O)O[C@@H](C)C[C@@H]2CC[C@@H](O2)[C@@H](C)C(=O)O[C@H](CC)C[C@H]2CC[C@H](O2)[C@H](C)C(=O)O1`, the activation is -0.893%.
Turning to `CC1=CC2OC3CC(O)[C@](C)([C@@]2(C)C(O)C1=O)[C@]31CO1` (some centres undefined), the Potency was 21.3 µM (active).
`CCC1=CC2CN3CCc4c([nH]c5ccccc45)[C@@](C(=O)OC)(C2)[C@@H]13`: the activation was 6.11%.
For `COc1cc(C(=O)O[C@H]2[C@@H]3C=CO[C@@H](O[C@@H]4O[C@H](CO)[C@@H](O)[C@H](O)[C@H]4O)[C@@H]3[C@@]3(CO)O[C@@H]23)ccc1O`, the activation is -3.82%.
`CC(=O)OC[C@]12C[C@H](O)C(C)=C[C@H]1O[C@@H]1[C@H](O)[C@@H](O)[C@@]2(C)[C@]12CO2`: the Potency was 6.59 µM (active).
`CCN1C[C@]2(COC)[C@H](O)C[C@H](OC)[C@]34[C@@H]5C[C@]6(O)[C@H](OC(=O)c7ccccc7)[C@@H]5[C@@](O)([C@H]([C@H](OC)[C@H]23)[C@@H]14)[C@@H](O)[C@@H]6OC`: the activation was 10.3%.
Consider `CCC1(O)CCC2C3CCC4=CC(=O)CCC4C3CCC21CC` (centres undefined), for which the activation was -2.33%.
Regarding `CC(C)(O)[C@H]1O[C@H]2CC[C@@]3(C)[C@@](O)(CC[C@H]4Cc5c([nH]c6ccccc56)[C@@]43C)C2=CC1=O`, the activation was 3.82%.
Take `CC(C)C1(OO)C=C2C(=O)CC3C(C)(C(=O)O)CCCC3(C)C2CC1` (centres undefined): the activation was 11.5%.
In the case of `COC1C=CC23c4cc5c(cc4COC2(O)CN(C)C3C1)OCO5` (centres undefined), the activation was -5.36%.
As for `CC1=C[C@H]2O[C@@H]3[C@H](O)[C@@H](O)[C@](C)([C@@]2(CO)C[C@@H]1O)[C@]31CO1`, the Potency was 7.57 µM (active).
On to `O=C(O)CCCCCCNC1c2ccccc2CCc2ccccc21`, for which the activation is 5.67%.
`C[C@]12CC[C@H](O)C[C@H]1CC[C@@H]1[C@@H]2[C@H](O)C(=O)[C@]2(C)[C@@H](c3ccc(=O)oc3)CC[C@]12O`: the Potency is 0.19 µM (active).
Turning to `CC(=O)O[C@@H]1[C@@H](O)[C@H]2O[C@@H]3C=C(C)[C@@H](O)C[C@]3(CO)[C@]1(C)[C@]21CO1`, the Potency was 1.48 µM (active).
For `CC1=CC2/C=C(\C)CCC(O)C(O)/C=C/C(=O)C23C(=O)NC(CC(C)C)C3C1C` (centres undefined), the Potency is 13.1 µM (active).
Turning to `O=C1C[C@@H]2OCC=C3CN4CC[C@]56c7ccccc7N1[C@H]5[C@H]2[C@H]3C[C@H]46`, the activation was -3.57%.
In the case of `C[C@]12CC[C@H](O)C[C@@H]1CC[C@@H]1[C@@H]2CC[C@]2(C)C(=O)CC[C@@H]12`, the activation is 6.33%.
In the case of `CCNC(=O)C[C@@H]1N=C(c2ccc(Cl)cc2)c2cc(OC)ccc2-n2c(C)nnc21`, the activation is -15.8% and 11.6%.
Consider `CCN1CC2(COC)C3[C@@H](OC)C4C1C3(C1C[C@]3(O)[C@H](OC(=O)c5ccccc5)C1[C@]4(OC(C)=O)[C@@H](O)[C@@H]3OC)[C@H](OC)C[C@H]2O` (some centres undefined), for which the activation is 8.33%.
With `C/C=C(\C)C(=O)OC1C(C)OC(OC2C(C)OC(OC3CCC4(C)C(=CCC5C4CCC4(C)C(C(C)OC6OC(COC7OC(CO)C(O)C(O)C7O)C(O)C(O)C6O)CCC54O)C3)CC2OC)C(O)C1OC` (centres undefined), the activation is 0.763%.
On the same count and under the same terms, the result for `Cc1ccc(Cn2nc(C(=O)N[C@@H]3C(C)(C)[C@@H]4CC[C@@]3(C)C4)cc2-c2ccc(Cl)c(C)c2)cc1` reads -9.82%; that for `C/C=C(\C)C(=O)OC1CC2C(CC=C3CC(OC4CC(OC)C(OC5CC(OC)C(OC6CC(OC)C(OC7CC(OC)C(O)C(C)O7)C(C)O6)C(C)O5)C(C)O4)CCC32C)C2(O)CCC(C(C)=O)C12C` (centres undefined), -6.11%; that for `COC(=O)N1CCN(C(=O)Cc2ccc(Cl)c(Cl)c2)[C@@H](CN2CCCC2)C1`, 1.91%.
